Results: PubChem BioAssay
Calls of active or inactive are those of the source.

How the values were obtained:
[1] = optical density shifts of acrAB sulA E. coli – strain DRC41, OD650, 48 h, E. coli filamentation inducer project, primary screen (AID 1152); settings: higher = more signal, called active from +8 up or from −8 down;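 note: E. coli MC1000 strain DRC41 lacking acrAB efflux pump and sulA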
[2] = probe aLefty1 binding on compound microarray – biochemical, small-molecule microarray, 635/667 nm fluorescence, primary screen (AID 1153); settings: higher = more signal;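 note: score merges spot fluorescence with signal-to-noise ratio from the scanned slide images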
[3] = plasmodial surface anion channel blockers, osmotic lysis – cell-based, P. falciparum Indochina, OD700, 1 h, primary screen (AID 1154); settings: P. falciparum Indochina infected RBC osmotic lysis, higher = more signal, called active from +8 up or from −8 down
[4] = plasmodial surface anion channel blockers, osmotic lysis – cell-based, P. falciparum Indochina, OD700, 2 h, primary screen (AID 1155);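 note: lysis reports solute entry through the parasite surface anion channel PSAC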; settings: P. falciparum Indochina infected erythrocytes, higher = more signal, called active from +8 up or from −8 down
[5] = changes in parasitized red cell lysis, either direction – P. falciparum Indochina, OD700, 3 h, PSAC antagonist project, primary screen (AID 1156); settings: P. falciparum-infected erythrocytes, osmotic lysis, higher = more signal, called active from +8 up or from −8 down
[6] = plasmodial surface anion channel blockers, osmotic lysis – cell-based, P. falciparum Indochina, OD700, 18 h, primary screen (AID 1157); settings: P. falciparum Indochina infected erythrocytes, osmotic lysis OD700, 18 h; higher = more signal, called active from +8 up or from −8 down
[7] = S6 kinase pathway phospho-S6 level changes – cell-based, A549, cytoblot, luminescence, serum-stimulated, primary screen (AID 1158); settings: 5 h, higher = more signal;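 note: serum-stimulated A549 lung adenocarcinoma cells; signal is phosphorylated S6 detected by cytoblot immunostaining with HRP secondary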
[8] = target: NADPH oxidase 2 (Homo sapiens) (UniProt P04839); experiment: compounds shifting NOX2 Amplex Red fluorescence – cell-based, HEK293-NOX2, PMA-stimulated, NOX inhibitor project, primary screen (AID 1159); settings: 45 min, higher = more signal, called active from +8 up or from −8 down; note: test concentration not given here
Sequence of NADPH oxidase 2 (Homo sapiens) (P04839 whole entry, looked up): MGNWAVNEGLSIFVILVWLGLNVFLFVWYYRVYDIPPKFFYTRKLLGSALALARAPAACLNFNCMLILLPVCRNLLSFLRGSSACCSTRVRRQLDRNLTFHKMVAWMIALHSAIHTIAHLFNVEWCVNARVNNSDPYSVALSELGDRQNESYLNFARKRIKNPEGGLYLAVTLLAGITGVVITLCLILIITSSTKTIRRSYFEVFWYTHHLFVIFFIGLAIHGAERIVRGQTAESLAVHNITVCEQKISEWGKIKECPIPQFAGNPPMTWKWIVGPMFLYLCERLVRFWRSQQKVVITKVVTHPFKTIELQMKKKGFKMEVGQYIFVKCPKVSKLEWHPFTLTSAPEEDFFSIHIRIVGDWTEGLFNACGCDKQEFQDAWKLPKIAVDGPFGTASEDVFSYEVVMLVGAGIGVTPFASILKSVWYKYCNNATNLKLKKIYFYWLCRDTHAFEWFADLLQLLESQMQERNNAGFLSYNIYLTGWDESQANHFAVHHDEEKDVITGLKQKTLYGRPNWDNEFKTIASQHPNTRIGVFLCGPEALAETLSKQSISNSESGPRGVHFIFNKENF

[9] = target: NADPH oxidase 4 (Homo sapiens) (UniProt Q9NPH5); experiment: compounds shifting NOX4 Amplex Red fluorescence – cell-based, HEK293-NOX4, tetracycline-induced, NOX inhibitor project, primary screen (AID 1160); settings: HEK293-NOX4, Amplex Red H2O2 fluorescence, 45 min; higher = more signal, called active from +8 up or from −8 down
Sequence of NADPH oxidase 4 (Homo sapiens) (Q9NPH5 whole entry, looked up): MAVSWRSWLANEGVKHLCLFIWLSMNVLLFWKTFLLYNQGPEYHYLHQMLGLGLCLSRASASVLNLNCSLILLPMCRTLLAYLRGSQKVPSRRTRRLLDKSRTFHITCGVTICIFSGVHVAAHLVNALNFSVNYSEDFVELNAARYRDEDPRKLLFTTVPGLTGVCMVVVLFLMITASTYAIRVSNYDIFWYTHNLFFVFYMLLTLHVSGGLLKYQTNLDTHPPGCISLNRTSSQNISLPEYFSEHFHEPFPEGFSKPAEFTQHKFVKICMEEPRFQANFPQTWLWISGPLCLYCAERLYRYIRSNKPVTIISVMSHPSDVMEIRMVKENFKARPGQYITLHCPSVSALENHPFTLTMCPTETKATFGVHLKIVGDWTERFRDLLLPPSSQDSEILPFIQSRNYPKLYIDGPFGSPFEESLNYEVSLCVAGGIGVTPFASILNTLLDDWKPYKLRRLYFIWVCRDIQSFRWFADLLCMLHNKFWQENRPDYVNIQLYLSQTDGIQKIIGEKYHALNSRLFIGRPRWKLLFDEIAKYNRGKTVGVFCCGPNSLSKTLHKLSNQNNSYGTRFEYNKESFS

[10] = target: NADPH oxidase 5 (Homo sapiens) (UniProt Q96PH1); experiment: compounds shifting NOX5 Amplex Red fluorescence – cell-based, HEK293-NOX5, NOX inhibitor project, primary screen (AID 1161); settings: HEK293-NOX5, ionomycin, 45 min, higher = more signal
Sequence of NADPH oxidase 5 (Homo sapiens) (Q96PH1 whole entry, looked up): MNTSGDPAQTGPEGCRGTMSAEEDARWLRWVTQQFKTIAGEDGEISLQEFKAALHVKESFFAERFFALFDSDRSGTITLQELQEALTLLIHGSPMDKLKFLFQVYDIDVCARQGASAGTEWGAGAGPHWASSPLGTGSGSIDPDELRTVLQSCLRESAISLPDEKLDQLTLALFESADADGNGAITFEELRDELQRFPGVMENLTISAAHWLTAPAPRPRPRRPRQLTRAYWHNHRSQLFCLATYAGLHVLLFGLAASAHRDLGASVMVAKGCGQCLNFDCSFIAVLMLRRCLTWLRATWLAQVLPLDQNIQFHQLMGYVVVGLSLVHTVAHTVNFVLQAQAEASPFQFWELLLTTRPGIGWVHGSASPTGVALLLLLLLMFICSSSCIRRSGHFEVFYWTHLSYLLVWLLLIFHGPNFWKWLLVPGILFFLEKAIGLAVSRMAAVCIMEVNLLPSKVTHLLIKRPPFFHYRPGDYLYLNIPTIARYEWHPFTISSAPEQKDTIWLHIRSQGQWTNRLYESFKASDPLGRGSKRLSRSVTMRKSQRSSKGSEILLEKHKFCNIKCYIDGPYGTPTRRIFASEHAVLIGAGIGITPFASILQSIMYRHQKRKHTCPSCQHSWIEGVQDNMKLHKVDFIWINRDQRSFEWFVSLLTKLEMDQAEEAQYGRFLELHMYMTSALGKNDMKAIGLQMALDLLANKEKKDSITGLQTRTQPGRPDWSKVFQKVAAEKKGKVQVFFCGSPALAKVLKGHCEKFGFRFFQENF

[11] = compound effects on lung adenocarcinoma cell viability – A549, calcein-AM fluorescence, 48 h, basal, profiling panel (AID 1162); settings: higher = more signal; note: test concentration not given here
[12] = compound effects on differentiated 3T3-L1 adipocyte viability – cell-based, 3T3-L1 adipocytes, calcein-AM fluorescence, 48 h, basal, profiling panel (AID 1163); settings: 3T3-L1 adipocytes viability, higher = more signal; note: test concentration not given here
[13] = compound effects on hepatocellular carcinoma cell viability – HepG2, calcein-AM fluorescence, 48 h, basal, profiling panel (AID 1164); settings: higher = more signal; note: test concentration not given here
[14] = compound effects on multiple myeloma cell viability – MM1S, calcein-AM fluorescence, 48 h, basal, profiling panel (AID 1165); settings: higher = more signal;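 note: viability of MM1S multiple myeloma cells under basal unstimulated conditions; test concentration not given here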
[15] = calcein-AM signal in unstimulated myeloma cells – cell-based, calcein-AM fluorescence, 48 h, PK04 Diversity Set, profiling panel (AID 1166); settings: RPMI8226 myeloma viability, higher = more signal;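 note: cells grown under basal conditions without added stimulus; test concentration not given here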
[16] = JC-1 mitochondrial signal, unstimulated HepG2 cells – cell-based, JC-1 fluorescence, 24 h, 100 nL compound, profiling panel (AID 1167); settings: HepG2 mitochondrial potential, higher = more signal; note: test concentration not given here
[17] = JC-1 mitochondrial signal, unstimulated adipocytes – cell-based, JC-1 fluorescence, 3T3-L1 adipocytes, 24 h, 100 nL compound, profiling panel (AID 1168); settings: JC-1 mitochondrial fluorescence, higher = more signal, called active from +8 up or from −8 down; note: test concentration not given here
[18] = JC-1 mitochondrial signal, unstimulated myeloma cells – cell-based, JC-1 fluorescence, RPMI8226, 24 h, 100 nL compound, profiling panel (AID 1169); settings: JC-1 mitochondrial potential fluorescence, higher = more signal; note: test concentration not given here
[19] = JC-1 mitochondrial signal, unstimulated MM1S myeloma – cell-based, JC-1 fluorescence, 24 h, 100 nL compound, profiling panel (AID 1170); settings: MM1S mitochondrial potential, higher = more signal; note: test concentration not given here
[20] = resazurin metabolic signal in A549 cells – cell-based, resazurin fluorescence, 24 h, PK04 Diversity Set, profiling panel (AID 1171); settings: A549 viability, higher = more signal, called active from +8 up or from −8 down; note: test concentration not given here

SMILES | z-score [1] | composite z-score [2] | z-score [3] | z-score [4] | z-score [5] | z-score [6] | z-score [7] | z-score [8] | z-score [9] | z-score [10] | z-score [11] | z-score [12] | z-score [13] | z-score [14] | z-score [15] | z-score [16] | z-score [17] | z-score [18] | z-score [19] | z-score [20]
[N-]=[N+]=Nc1ccccc1[C@H]1OC(c2ccc(OCCCO)cc2)=N[C@@]1(CCS(=O)(=O)c1ccccc1)C(=O)N1CCCCC1 | -0.311 (inactive) | 0.495 | 29.8 (active) | 23.1 (active) | 3.29 (inactive) | 3.04 (inactive) | 1.04 | -1.34 (inactive) | 0.303 (inactive) | -0.265 | -0.851 | 1.5 | -0.641 | -1.56 | -2.7 | 0.43 | -0.903 (inactive) | -0.877 | -0.801 | -1.01 (inactive)
COCCOC(=O)N1C(=O)[C@@]2(c3cc(C#Cc4ccc(OC)cc4)ccc31)[C@H](C(=O)N1CCCCCCC1)[C@H]1C(=O)O[C@H](c3ccccc3)[C@H](c3ccccc3)N1[C@@H]2c1ccc(O)cc1 | 0.785 (inactive) | 1.58 | 1.04 (inactive) | -0.134 (inactive) | -0.318 (inactive) | -0.518 (inactive) | 1.27 | -0.76 (inactive) | -0.951 (inactive) | -1.4 | -0.938 | 1.07 | -0.618 | -0.26 | -0.943 | -0.73 | 0.88 (inactive) | -0.0794 | -0.559 | 0.545 (inactive)
[N-]=[N+]=NCc1ccccc1C[C@@]1(C(N)=O)N=C(c2ccc(OCCCO)cc2)O[C@@H]1c1ccccc1CN=[N+]=[N-] | 0.315 (inactive) | 0.315 | 26.2 (active) | 10.1 (active) | 1.31 (inactive) | 1.38 (inactive) | -0.107 | 0.415 (inactive) | 0.14 (inactive) | -1.66 | 0.703 | -0.323 | 1.42 | -1.25 | -3.08 | 1.18 | -0.301 (inactive) | -1.1 | -0.422 | -0.136 (inactive)
CN(C)CCCNC(=O)[C@@]1(c2ccc([N+](=O)[O-])cc2)CC(=O)N(CC23CC4CC(CC(C4)C2)C3)[C@@H]1c1ccc(CO)cc1 | -3.6 (inactive) | 0.885 | 0.924 (inactive) | -0.365 (inactive) | -0.788 (inactive) | -0.798 (inactive) | -2.28 | -8.3 (active) | -2.09 (inactive) | 0.357 | -3.74 | 0.0309 | -5.05 | -3.8 | -4.03 | -1.58 | 0.303 (inactive) | -1.04 | -2.33 | -4.78 (inactive)
CC(C)CNC(=O)[C@@H]1c2ccccc2C(=O)N(Cc2cc(F)cc(C(F)(F)F)c2)[C@H]1c1ccc(CO)cc1 | 2.9 (inactive) | 0.0571 | 2.62 (inactive) | 0.649 (inactive) | 1.27 (inactive) | -0.111 (inactive) | 0.207 | -0.453 (inactive) | 0.967 (inactive) | 0.52 | 2.21 | -0.979 | 1.37 | -0.215 | 0.857 | 2.31 | 0.299 (inactive) | -0.137 | 0.205 | 0.317 (inactive)
O=C(O)[C@H](Cc1ccccc1)n1cc(-c2ccccn2)nn1 | -0.267 (inactive) | -0.0969 | -0.258 (inactive) | -0.431 (inactive) | -0.906 (inactive) | -0.0561 (inactive) | -0.428 | -1.61 (inactive) | -0.653 (inactive) | -1.24 | -0.529 | 0.039 | -0.129 | 0.228 | -0.608 | 0.237 | 1.56 (inactive) | -0.166 | -0.263 | 0.507 (inactive)
C#CCNC(=O)[C@H](Cc1ccccc1)NC(=O)[C@@H](N=[N+]=[N-])C(C)C | 0.367 (inactive) | -0.145 | 0.0059 (inactive) | 0.705 (inactive) | 0.0901 (inactive) | 0.405 (inactive) | -0.52 | 0.291 (inactive) | -0.18 (inactive) | 0.323 | -0.447 | -0.804 | 0.0785 | 0.579 | 0.116 | -0.266 | -0.503 (inactive) | -0.205 | 0.254 | 0.903 (inactive)
C=CC[C@@]12N=C(c3ccc(OCCCO)cc3)O[C@@H]1c1ccccc1N(CCS(=O)(=O)c1ccccc1)C2=O | -0.309 (inactive) | 0.199 | 33.3 (active) | 28.5 (active) | 3.7 (inactive) | 8.56 (active) | 0.766 | -1.55 (inactive) | 0.599 (inactive) | -1.91 | 0.4 | 0.962 | 1.05 | -1.41 | -1.02 | 0.381 | 2.23 (inactive) | -0.899 | -1.22 | -1.54 (inactive)
COc1ccc(NC(=O)O[C@H]2[C@H](OC(=O)Nc3ccc4c(c3)OCO4)[C@@H](OC(=O)Nc3ccc4c(c3)OCO4)[C@@H](OC)O[C@@H]2CO)cc1 | 0.898 (inactive) | 0.33 | 5.81 (inactive) | 1.13 (inactive) | 0.081 (inactive) | 0.521 (inactive) | -0.182 | -3.33 (inactive) | -0.666 (inactive) | -2.16 | -1.11 | -0.0868 | -1.67 | -1.44 | -0.7 | 0.818 | 0.533 (inactive) | -0.628 | -0.786 | 0.441 (inactive)
